# The source made the active and inactive calls. How the source made its calls: active means hit-call score of the fitted dose curve at least 0.9, where 1 is the maximum; inactive means score below 0.9.
# Assay: ATG_TCF_b_cat_CIS: Attagene CIS-FACTORIAL HepG2 Assay for human T-Cell-Factor with beta-catenin (TCF/b-cat) (AID 2282965)
# Conditions: HepG2 TCF/beta-catenin cis-reporter transcription, actives raise or lower the signal
# Method in brief: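 Endogenous transcription factor activity is captured through cis-promoter reporter constructs transiently introduced into human HepG2 liver cells. Induced reporter mRNA is measured after 24 h and fitted bidirectionally relative to DMSO.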
Structure (SMILES),outcome,AC50
CC1=CC2C3C=CC(C3)C2C1C (configuration not stated),inactive,
C[Si](Cl)(Cl)CCC(F)(F)C(F)(F)C(F)(F)C(F)(F)C(F)(F)C(F)(F)F,inactive,
OCC(O)CC(F)(F)C(F)(F)C(F)(F)C(F)(F)F (configuration not stated),inactive,
O=C(O)C(F)(F)C(F)(F)C(F)(F)OC(F)(F)F,inactive,
CSc1ccc(O)cc1C,inactive,
OCC(F)(F)C(F)(F)C(F)(F)CO,inactive,
O=C1c2ccccc2C(=O)c2c(Cl)cccc21,inactive,
OCC(O)CC(F)(F)C(F)(F)C(F)(F)C(F)(F)C(F)(F)C(F)(F)C(F)(F)C(F)(F)F (configuration not stated),inactive,
CCC(=O)OC(C)c1ccccc1 (configuration not stated),inactive,
CCC(Cc1c(I)cc(I)c(N)c1I)C(=O)O (configuration not stated),,55.5 µM (active)
COC(F)(C(F)F)C(F)(F)F (configuration not stated),inactive,
CN(C(=O)C(F)(F)C(F)(F)C(F)(F)F)[Si](C)(C)C,inactive,
NCC(F)(F)C(F)(F)C(F)(F)C(F)(F)C(F)(F)C(F)(F)F,inactive,
OCC(F)(F)C(F)(F)C(F)(F)C(F)(F)C(F)(F)C(F)(F)C(F)(F)C(F)(F)CO,inactive,
OCCCC(F)(F)C(F)(F)C(F)(F)C(F)(F)C(F)(F)C(F)(F)C(F)(F)C(F)(F)F,,28.9 µM (active)
O=C1C=CC(=O)N1c1ccccc1,inactive,
NC(=O)C(F)(F)C(F)(F)C(F)(F)C(F)(F)C(F)(F)C(F)(F)C(F)(F)F,inactive,
O=C(O)C(F)(F)OC(F)(F)C(F)(F)OC(F)(F)C(F)(F)OC(F)(F)F,inactive,
FC(F)(F)C(F)(F)C(F)(F)CC1CO1 (configuration not stated),inactive,

Structure (SMILES),outcome,AC50
Cc1ccc(S(=O)(=O)C(I)I)cc1,,8.97 µM (active)
CCOC(=O)CC(=O)C(F)(F)C(F)(F)F,inactive,
Cc1cnccn1,inactive,
C=C(C)C(=O)OCC(F)(F)C(F)(F)C(F)(F)C(F)F,inactive,
CC(C)CC=C(C=O)c1ccccc1,inactive,
CC(C)=CCCC(C)O (configuration not stated),inactive,
NC(=O)C(F)(F)C(F)(F)C(F)(F)C(F)(F)C(N)=O,inactive,
Nc1cccnc1N,inactive,
Cc1ccc2c(c1)OCC(=O)CO2,inactive,
COC(=O)c1ccc(C=O)cc1,inactive,
O=C(F)C1(F)C(F)(F)C(F)(F)C(F)(F)C(F)(F)C1(F)F,inactive,
FC(F)(F)C(F)(F)C(F)(F)C(F)(F)C(F)(F)C(F)(F)C(F)(F)CCI,inactive,
Nc1c(Br)cc([N+](=O)[O-])cc1Br,inactive,
O=S(=O)(Cl)C(F)(F)C(F)(F)C(F)(F)C(F)(F)C(F)(F)C(F)(F)C(F)(F)C(F)(F)F,inactive,
CCOC(C=C(C)CCC=C(C)C)OCC,inactive,
CNS(=O)(=O)C(F)(F)C(F)(F)C(F)(F)C(F)(F)C(F)(F)C(F)(F)C(F)(F)C(F)(F)F,inactive,
C=CC(=O)OCC(F)(F)C(F)(F)C(F)(F)COC(=O)C=C,,19.8 µM (active)
CCN(CCO)S(=O)(=O)C(F)(F)C(F)(F)C(F)(F)C(F)(F)C(F)(F)C(F)(F)C(F)(F)C(F)(F)F,inactive,

# Source: PubChem BioAssay (EPA / NIEHS)
